Laboratory results published in PubChem BioAssay (NCI).
This is part of a sample that, as a whole, favours compounds with a hit. Of some 79,000 tested, about 15% had one in any assay. Values without a mark were called inactive. Active and inactive are the calls of the source. Rule as the data show it: active = growth inhibition above about 70%; inactive = the rest.

What was measured:
[1] = NCI Yeast Anticancer Drug Screen. Data for the rad50 strain (AID 155);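 also: 0% = growth of vehicle-only cultures of the same strain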; settings: S. cerevisiae rad50 strain growth inhibition, hits give high values
Procedure, shortened: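 Inhibition values express reduced yeast growth in compound-treated cultures relative to vehicle-treated controls.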

[2] = NCI Yeast Anticancer Drug Screen. Data for the mec2-1 strain (AID 157); settings: S. cerevisiae mec2-1 strain, hits give high values
Procedure, shortened: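 Readout is yeast growth inhibition, normalised to vehicle-treated controls, in the mec2-1 strain exposed to compound.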

[3] = NCI Yeast Anticancer Drug Screen. Data for the sgs1 mgt1 strain (AID 161);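 also: 0% = growth of cultures given vehicle only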; settings: S. cerevisiae sgs1 mgt1 strain, hits give high values
Procedure, shortened: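 Yeast cells carrying a defined DNA-repair defect were exposed to test compounds. Growth inhibition was measured relative to vehicle-treated controls.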

[4] = NCI Yeast Anticancer Drug Screen. Data for the cln2 rad14 strain (AID 165);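 also: 0% = growth equal to vehicle treated cultures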; settings: S. cerevisiae cln2 rad14 strain, hits give high values
Procedure, shortened: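 Relative to vehicle controls, growth inhibition of compound-treated cln2 rad14 yeast was recorded.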

[5] = NCI Yeast Anticancer Drug Screen. Data for the bub3 strain (AID 167); settings: S. cerevisiae bub3 mutant strain, hits give high values
Procedure, shortened: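 Steps: expose the mutant yeast strain to compound; grow alongside vehicle-treated cultures; measure growth; express inhibition against the vehicle cultures.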

[6] = NCI Yeast Anticancer Drug Screen. Data for the mlh1 rad18 strain (AID 175); settings: S. cerevisiae mlh1 rad18 strain growth inhibition, hits give high values
Procedure, shortened: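 Test agents were incubated with a yeast strain of defined genotype (DNA damage repair defect). Inhibition of growth was derived by comparison with vehicle-exposed cultures.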

[7] = at 5.0 µM (retest, dose inferred, filed as 0.5)
[8] = at 50.0 µM (retest, dose inferred, filed as 5.0)

| Compound | growth inhibition [1, 7] | growth inhibition [1, 8] | growth inhibition ([1]; at 50.0 µM) | growth inhibition [2, 7] | growth inhibition [2, 8] | growth inhibition ([2]; at 50.0 µM) | growth inhibition [3, 7] | growth inhibition [3, 8] | growth inhibition ([3]; at 50.0 µM) | growth inhibition [4, 7] | growth inhibition [4, 8] | growth inhibition ([4]; at 50.0 µM) | growth inhibition [5, 7] | growth inhibition [5, 8] | growth inhibition ([5]; at 50.0 µM) | growth inhibition [6, 7] | growth inhibition [6, 8] | growth inhibition ([6]; at 50.0 µM) |
| --- | --- | --- | --- | --- | --- | --- | --- | --- | --- | --- | --- | --- | --- | --- | --- | --- | --- | --- |
| COC(=O)C1=C(C(=O)OC)C2(C)OC1c1ccccc12 (stereo unspecified) | -5% | 96% (active) | 98.2% (active) | 4% | 95% (active) | 98.1% (active) | 4% | 96% (active) | 98% (active) | 0% | 92% (active) | 93.6% (active) | 7% | 98% (active) | 97% (active) | 14% | 95% (active) | 98.3% (active) |
| NC1=NC(=O)N2CC12 (stereo unspecified) | 30% | 36% | 48.5% | 13% | 7% | -9.3% | 25% | 16% | 8.2% | 20% | 15% | 11.4% | 21% | 18% | 7% | 29% | 52% | 6.4% |
| Oc1c(Cl)c(Cl)cc(Cl)c1Cc1c(Cl)cc(Cl)c(Cl)c1[O][Pb]([c]1ccccc1)([c]1ccccc1)[c]1ccccc1 | 99% (active) | 87% (active) | 99.5% (active) | 99% (active) | 90% (active) | 99.5% (active) | 99% (active) | 89% (active) | 99.7% (active) | 99% (active) | 87% (active) | 99% (active) | 99% (active) | 89% (active) | 99.3% (active) | 99% (active) | 87% (active) | 99.5% (active) |
| COc1ccc(NN=O)nc1 | 21% | 16% | 31.9% | 8% | 17% | -2.2% | 18% | 23% | -20.9% | 7% | 24% | -18.6% | 20% | 22% | -22.4% | 20% | 29% | 3.95% |
| CCC[CH2][Sn]1([CH2]CCC)[O]C(=O)c2cccc(OC)c2[O]1 | 93% (active) | 99% (active) | 97.8% (active) | 95% (active) | 99% (active) | 98% (active) | 93% (active) | 98% (active) | 99.2% (active) | 93% (active) | 98% (active) | 98.4% (active) | 94% (active) | 97% (active) | 98.4% (active) | 88% (active) | 98% (active) | 98.9% (active) |
| CCCCCc1cc(O)c(CCCC)c(O)c1 | -107% | 87% (active) | 99.4% (active) | -39% | 63% | 99% (active) | -43% | 90% (active) | 99% (active) | -47% | 32% | 99.1% (active) | -56% | 83% (active) | 99.2% (active) | -92% | 87% (active) | 99% (active) |
| C[N+](C)(C)CC1CCCc2ccccc2C1=O (stereo unspecified) | 22% | 90% (active) | 88% (active) | 20% | 97% (active) | 85.9% (active) | 17% | 88% (active) | 91.3% (active) | 6% | 43% | 81% (active) | 32% | 99% (active) | 88.1% (active) | 30% | 98% (active) | 90.5% (active) |
| CC(C)CCC1(CCSC(=O)S)C(=O)NC(=O)NC1=O | -4% | 77% (active) | 85.3% (active) | 0% | 62% | 8.3% | 4% | 67% | 25.8% | -4% | 21% | -37.2% | -4% | 65% | 19.8% | -8% | 70% (active) | 30.8% |
| Cc1ccc(OP(=O)(Oc2ccc(C)cc2)Oc2ccc(C)cc2)cc1.Cc1ccc(OP(=O)(Oc2ccc(C)cc2)Oc2ccc(C)cc2)cc1.Cc1ccc(OP(=O)(Oc2ccc(C)cc2)Oc2ccc(C)cc2)cc1.Cc1ccc(OP(=O)(Oc2ccc(C)cc2)Oc2cccc(C)c2)cc1.[Cd+2].[O-][Cl+3]([O-])([O-])O | 12% | 64% | 58.6% | 6% | 33% | 45% | 9% | 29% | 20% | -11% | 32% | 62.6% | 10% | 23% | 36.6% | 10% | 36% | 39.2% |
| [C-]#[O+].[C-]#[O+].[Mo].c1ccc([PH+](CC[PH+](c2ccccc2)c2ccccc2)c2ccccc2)cc1.c1ccc([PH+](CC[PH+](c2ccccc2)c2ccccc2)c2ccccc2)cc1 | 0% | 65% | 2% | 2% | 52% | 59.3% | -1% | 41% | 1.3% | -2% | 71% (active) | 2.55% | 0% | 76% (active) | -1.85% | 4% | 80% (active) | -0.8% |
| C#CCN1C(=O)N(CC#C)C(=O)C(CC#C)(C(CC=C)c2ccccc2)C1=O (stereo unspecified) | 1% | 96% (active) | 57.3% | 2% | 97% (active) | 26.6% | -1% | 97% (active) | 66.5% | 16% | 95% (active) | 58.5% | 9% | 98% (active) | 59% | -23% | 97% (active) | 53.4% |
| S=C=NCCc1ccccc1 | -12% | 21% | 72% (active) | -13% | 18% | 48.4% | -5% | -8% | 42.5% | 2% | 8% | 28.1% | 5% | 20% | 43.8% | -20% | 15% | 61.6% |
| ClCC[Se](Cl)(Cl)c1ccccc1 | 33% | 75% (active) | 42.9% | 19% | 20% | 55.6% | 29% | 48% | 72% (active) | 25% | 44% | 60.5% | 6% | 46% | 53.2% | 33% | 68% | 86.2% (active) |
| COC1(O[C@H]2CC[C@H]3[C@@H]4CCC5=CC(=O)CC[C@]5(C)[C@H]4CC[C@]23C)CCCCC1 | 3% | -8% | 99.5% (active) | 5% | 2% | 99.5% (active) | -30% | -33% | 99.5% (active) | 1% | -4% | 99.2% (active) | 1% | -4% | 99.1% (active) | -25% | -56% | 99.4% (active) |
| O=C1C=Cc2ccccc2C1=O | 29% | 87% (active) | 83.6% (active) | 32% | 95% (active) | 88.8% (active) | 30% | 72% (active) | 88.2% (active) | 18% | 87% (active) | 46.3% | 36% | 97% (active) | 91.9% (active) | 31% | 96% (active) | 94.9% (active) |
| COC(CNS(=O)(=O)c1ccccc1)[CH2][Hg][O]C(C)=O (stereo unspecified) | 1% | -1% | 99.5% (active) | -3% | 13% | 98.8% (active) | -5% | 19% | 99.2% (active) | -4% | 6% | 99.1% (active) | 2% | 4% | 99.2% (active) | -2% | 11% | 99.2% (active) |
| O=C(N/N=C(/CCN1CCCC1)CC(c1ccccc1)c1c(O)c2ccccc2oc1=O)c1ccncc1 (stereo unspecified) | 15% | 15% | 83.3% (active) | -4% | -4% | 80% (active) | -1% | -1% | 85.1% (active) | -1% | -1% | 82.3% (active) | 0% | 0% | 81.3% (active) | 14% | 14% | 81.2% (active) |
